From PubChem BioAssay AID1159580 (chemical genetic matrix, 2015)
In all, about 5,500 compounds went through this assay and about 2,000 (36%) were called active. Not shown: some 18% with an inconclusive outcome. Rule as the data show it: active = normalized growth mostly below about 0.91 (no sharp cut-off); inconclusive = no clear call, values can overlap the other calls; inactive = mostly above about 0.92. The list shows a part of the results.

Experiment: chemical genetic growth profiling, strain panel (AID 1159580);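 also: tested at 20 µM; growth read once vehicle control cultures reached saturation at 30 °C; 1 = growth at the plate median or of vehicle wells; lower values mean less growth of the strain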
Conditions: growth OD

Measured: normalized growth

C/C1=C\CC(C)(C)/C=C/CC2(C)OC2CC1 (stereo unspecified)
inactive: S. cerevisiae deletion strains, locus YBR021W, strain FUR4, stronger effect = lower value 1.02 | S. cerevisiae deletion strains, locus YBR229C, strain ROT2, stronger effect = lower value 1.01 | S. cerevisiae deletion strains, locus YCL029C, strain bik1, stronger effect = lower value 0.999 | S. cerevisiae deletion strains, locus YDL035C, strain GPR1, stronger effect = lower value 0.998 | S. cerevisiae deletion strains, locus YDL074C, strain BRE1, stronger effect = lower value 1.01 | S. cerevisiae deletion strains, locus YDL101C, strain DUN1, stronger effect = lower value 1.03 | S. cerevisiae deletion strains, locus YDL185W, strain tfp1, stronger effect = lower value 1.01 | S. cerevisiae deletion strains, locus YDL192W, strain arf1, stronger effect = lower value 1.01 | S. cerevisiae deletion strains, locus YDR101C, strain arx1, stronger effect = lower value 0.968 | S. cerevisiae deletion strains, locus YDR150W, strain NUM1, stronger effect = lower value 1.01 | S. cerevisiae deletion strains, locus YDR162C, strain NBP2, stronger effect = lower value 1 | S. cerevisiae deletion strains, locus YDR318W, strain mcm21, stronger effect = lower value 0.997 | S. cerevisiae deletion strains, locus YDR388W, stronger effect = lower value 1.01 | S. cerevisiae deletion strains, locus YDR502C, strain sam2, stronger effect = lower value 1.03 | S. cerevisiae deletion strains, locus YEL061C, strain CIN8, stronger effect = lower value 1.01 | S. cerevisiae deletion strains, locus YER110C, stronger effect = lower value 1.02 | S. cerevisiae deletion strains, locus YER155C, strain BEM2, stronger effect = lower value 1 | S. cerevisiae deletion strains, locus YER167W, strain BCK2, stronger effect = lower value 1 | S. cerevisiae deletion strains, locus YGL078C, strain dbp3, stronger effect = lower value 1.01 | S. cerevisiae deletion strains, locus YGL086W, strain mad1, stronger effect = lower value 1.01 | S. cerevisiae deletion strains, locus YGL248W, strain PDE1, stronger effect = lower value 1.04 | S. cerevisiae deletion strains, locus YGR135W, strain pre9, stronger effect = lower value 1.05 | S. cerevisiae deletion strains, locus YGR252W, strain gcn5, stronger effect = lower value 1.05 | S. cerevisiae deletion strains, locus YHR030C, strain SLT2, stronger effect = lower value 1 | S. cerevisiae deletion strains, locus YHR079C, strain IRE1 (second series), stronger effect = lower value 1.01 | S. cerevisiae deletion strains, locus YHR094C, strain hxt1, stronger effect = lower value 1.02 | S. cerevisiae deletion strains, locus YHR129C, strain ARP1, stronger effect = lower value 1.01 | S. cerevisiae deletion strains, locus YHR200W, strain rpn10, stronger effect = lower value 1.01 | S. cerevisiae deletion strains, locus YIL066C, strain RNR3, stronger effect = lower value 1.01 | S. cerevisiae deletion strains, locus YIL073C, strain SPO22, stronger effect = lower value 1.04 | S. cerevisiae deletion strains, locus YIL125W, strain kgd1, stronger effect = lower value 1.01 | S. cerevisiae deletion strains, locus YIR030C, strain dcg1, stronger effect = lower value 0.999 | S. cerevisiae deletion strains, locus YJL095W, strain BCK1, stronger effect = lower value 1.08 | S. cerevisiae deletion strains, locus YJL134W, strain LCB3, stronger effect = lower value 1 | S. cerevisiae deletion strains, locus YJL168C, strain set2, stronger effect = lower value 1.02 | S. cerevisiae deletion strains, locus YJL187C, strain SWE1 (second series), stronger effect = lower value 1.03 | S. cerevisiae deletion strains, locus YJR043C, strain POL32, stronger effect = lower value 0.99 | S. cerevisiae deletion strains, locus YJR075W, strain HOC1, stronger effect = lower value 1.01 | S. cerevisiae deletion strains, locus YKL009W, strain mrt4, stronger effect = lower value 1.01 | S. cerevisiae deletion strains, locus YKL068W, stronger effect = lower value 1 | S. cerevisiae deletion strains, locus YKL085W, strain MDH1 (second series), stronger effect = lower value 1.01 | S. cerevisiae deletion strains, locus YKL085W, strain MDH1, stronger effect = lower value 1.01 | S. cerevisiae deletion strains, locus YKR001C, strain vps1, stronger effect = lower value 0.998 | S. cerevisiae deletion strains, locus YLR039C, strain RIC1, stronger effect = lower value 1.04 | S. cerevisiae deletion strains, locus YLR058C, strain SHM2, stronger effect = lower value 1.01 | S. cerevisiae deletion strains, locus YLR102C, strain apc9, stronger effect = lower value 1.01 | S. cerevisiae deletion strains, locus YLR262C, strain YPT6, stronger effect = lower value 1.07 | S. cerevisiae deletion strains, locus YLR268W, strain sec22, stronger effect = lower value 0.99 | S. cerevisiae deletion strains, locus YLR342W, strain FKS1 (second series), stronger effect = lower value 1.02 | S. cerevisiae deletion strains, locus YLR371W, strain rom2, stronger effect = lower value 0.984 | S. cerevisiae deletion strains, locus YLR418C, strain cdc73, stronger effect = lower value 1.08 | S. cerevisiae deletion strains, locus YML016C, strain PPZ1, stronger effect = lower value 1 | S. cerevisiae deletion strains, locus YML032C, strain rad52, stronger effect = lower value 1 | S. cerevisiae deletion strains, locus YML124C, strain tub3, stronger effect = lower value 1 | S. cerevisiae deletion strains, locus YMR078C, strain ctf18, stronger effect = lower value 1.01 | S. cerevisiae deletion strains, locus YMR223W, strain ubp8, stronger effect = lower value 1.01 | S. cerevisiae deletion strains, locus YMR263W, strain SAP30, stronger effect = lower value 1.02 | S. cerevisiae deletion strains, locus YMR307W, strain GAS1, stronger effect = lower value 0.978 | S. cerevisiae deletion strains, locus YNL067W, strain RPL9B, stronger effect = lower value 1.02 | S. cerevisiae deletion strains, locus YNL153C, strain GIM3, stronger effect = lower value 1.03 | S. cerevisiae deletion strains, locus YNL233W, strain BNI4, stronger effect = lower value 1.03 | S. cerevisiae deletion strains, locus YNL250W, strain rad50, stronger effect = lower value 1.01 | S. cerevisiae deletion strains, locus YNL271C, strain bni1, stronger effect = lower value 1.01 | S. cerevisiae deletion strains, locus YNL298W, strain CLA4, stronger effect = lower value 0.995 | S. cerevisiae deletion strains, locus YNL307C, strain MCK1, stronger effect = lower value 1.03 | S. cerevisiae deletion strains, locus YNR052C, strain pop2, stronger effect = lower value 1.01 | S. cerevisiae deletion strains, locus YOL006C, strain TOP1, stronger effect = lower value 1 | S. cerevisiae deletion strains, locus YOL012C, strain htz1 1.6 | S. cerevisiae deletion strains, locus YOL147C, strain pex11, stronger effect = lower value 1.01 | S. cerevisiae deletion strains, locus YOR061W, strain CKA2, stronger effect = lower value 0.994 | S. cerevisiae deletion strains, locus YOR069W, strain VPS5, stronger effect = lower value 1.01 | S. cerevisiae deletion strains, locus YOR136W, strain idh2, stronger effect = lower value 1 | S. cerevisiae deletion strains, locus YOR144C, strain elg1, stronger effect = lower value 1 | S. cerevisiae deletion strains, locus YOR184W, strain ser1, stronger effect = lower value 0.986 | S. cerevisiae deletion strains, locus YOR316C, strain cot1, stronger effect = lower value 1 | S. cerevisiae deletion strains, locus YPR119W, strain clb2, stronger effect = lower value 1.02 | S. cerevisiae deletion strains, locus YPR141C, strain kar3, stronger effect = lower value 1.01 | S. cerevisiae deletion strains, locus YPR163C, strain tif3, stronger effect = lower value 1.02 | S. cerevisiae deletion strains, locus YPR167C, strain met16, stronger effect = lower value 1.02 | S. cerevisiae deletion strains, strain wtn01, stronger effect = lower value 0.974 | S. cerevisiae strains, strain wild type, stronger effect = lower value 1.01
